From PubChem BioAssay
CYP2C9 act: increases human cytochrome P450 2C9 activity | P11712 | recombinant CYP2C9, luciferin-H conversion, luminescence; active compounds read high; factor 1 = untreated enzyme, 0 = blocked | 96,000 tested, 1.4% active | AID 1024 | activation factor at 5 µM;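 active = activation factor of 2 or more for CYP2C9 at a 5 µM dose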
Target sequence (P11712 whole entry, looked up): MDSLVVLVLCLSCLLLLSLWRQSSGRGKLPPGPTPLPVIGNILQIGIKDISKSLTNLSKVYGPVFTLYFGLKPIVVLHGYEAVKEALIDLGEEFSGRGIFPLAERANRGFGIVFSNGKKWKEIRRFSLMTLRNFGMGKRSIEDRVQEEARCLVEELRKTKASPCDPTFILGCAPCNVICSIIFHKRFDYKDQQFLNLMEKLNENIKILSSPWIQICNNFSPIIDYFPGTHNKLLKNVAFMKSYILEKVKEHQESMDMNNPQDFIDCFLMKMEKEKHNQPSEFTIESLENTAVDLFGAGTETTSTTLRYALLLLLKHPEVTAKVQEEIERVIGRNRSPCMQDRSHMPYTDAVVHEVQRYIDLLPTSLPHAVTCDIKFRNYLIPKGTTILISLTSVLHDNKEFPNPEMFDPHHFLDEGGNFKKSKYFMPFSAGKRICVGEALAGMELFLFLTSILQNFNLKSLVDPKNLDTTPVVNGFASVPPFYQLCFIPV
CYP2C19 act: activators of human cytochrome P450 2C19; activation factor at 5 µM; P33261; 96,000 tested, under 10 active; recombinant CYP2C19, luciferin-H EGE luminescence; active compounds read high; 0 = fully inhibited enzyme, 1 = untreated enzyme;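 active = activation factor of at least 2 at 5 µM in the primary screen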
CYP2C19 inhib: blocks human cytochrome P450 2C19 | inhibition, % at 5 µM | CYP2C19 Supersomes, luciferin-H EGE luminescence, 30 min | 96,000 tested, 21% active;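 active = CYP2C19 inhibition above a set limit at 5 µM in the primary screen, cut at about 50% in these data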
Measles CPE: protection of cells from measles virus; Measles virus-infected cells, CPE protection, absorbance; protection (pct of control), % at 4 µM; 140,000 tested, 1.5% active; in the data active = protection mostly above about 24%, no sharp cut-off; inactive = mostly below about 26%
CYP2C9 inhib: human CYP2C9 inhibition; P11712; CYP2C9 Supersomes, luciferin-H conversion, luminescence; inhibition, % at 5 µM; 96,000 tested, 20% active; AID 777;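 active = blocking of liver enzyme CYP2C9 beyond about 50% at 5 µM, limit read from the data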
Hits are given with their value. Sampled rows, rich in hits. Any-hit rate of the full collection: about 22%.

What do the screens show for `CCOC(=O)c1sc(/N=C/c2c(C)[nH]n(-c3ccccc3)c2=O)c(C#N)c1C`?
CYP2C9 act: inactive; CYP2C19 act: inactive; CYP2C19 inhib: inactive; Measles CPE: inactive; CYP2C9 inhib: inactive

Results for O=[N+]([O-])c1ccc(N2CCN(S(=O)(=O)c3ccccc3)CC2)cc1NCCN1CCOCC1 ?
CYP2C9 act: inactive; CYP2C19 act: inactive; CYP2C19 inhib: 55; Measles CPE: inactive; CYP2C9 inhib: 70

How did CCNS(=O)(=O)c1ccc(NC(=O)c2cc(C(F)(F)F)nn2C)cc1 do in these assays?
CYP2C9 act: inactive; CYP2C19 act: inactive; CYP2C19 inhib: inactive; Measles CPE: 101; CYP2C9 inhib: inactive

How did Cc1ccc(CC(CC(=O)NCCc2ccc3c(c2)OCO3)C(=O)O)cc1 (configuration not stated) do in these assays?
CYP2C9 act: inactive; CYP2C19 act: inactive; CYP2C19 inhib: inactive; Measles CPE: inactive; CYP2C9 inhib: inactive

Results for C=CCNc1nc(SCC=C)nc2ccsc12 ?
CYP2C9 act: inactive; CYP2C19 act: inactive; CYP2C19 inhib: inactive; Measles CPE: inactive; CYP2C9 inhib: inactive

What do the screens show for `O=C(NCCN1Cc2ccccc2C1=O)c1cccs1`?
CYP2C9 act: inactive; CYP2C19 act: inactive; CYP2C19 inhib: 77; Measles CPE: inactive; CYP2C9 inhib: inactive

What do the screens show for `Cc1cccc(N(CC(=O)NCc2ccco2)C(=O)CCC(=O)Nc2ccccn2)c1`?
CYP2C9 act: inactive; CYP2C19 act: inactive; CYP2C19 inhib: 58; Measles CPE: inactive; CYP2C9 inhib: inactive

What do the screens show for `On1c(-c2ccco2)nc2c1CCc1nonc1-2`?
CYP2C9 act: inactive; CYP2C19 act: inactive; CYP2C19 inhib: inactive; Measles CPE: inactive; CYP2C9 inhib: inactive

What do the screens show for `CC(C)(C)C1=C(C#N)C(c2ccncc2)C(C#N)=C(N)O1` (configuration not stated)?
Measles CPE: inactive

How did Nc1nc(SCC(=O)c2cccc([N+](=O)[O-])c2)n[nH]1 do in these assays?
Measles CPE: inactive

What do the screens show for `O=C(COc1ccc(Br)cc1)Nc1ccncc1`?
CYP2C9 act: inactive; CYP2C19 act: inactive; CYP2C19 inhib: 100; Measles CPE: inactive; CYP2C9 inhib: 97

Results for COc1ccc(C(=O)OC(C)C(=O)Nc2cc(C(F)(F)F)ccc2Cl)c(OC)c1OC (configuration not stated) ?
Measles CPE: inactive

How did CC(C)CNC(=O)CCCc1ccccc1 do in these assays?
CYP2C9 act: inactive; CYP2C19 act: inactive; CYP2C19 inhib: 83.0; Measles CPE: inactive; CYP2C9 inhib: inactive

Results for O=C(CN(Cc1ccco1)C(=O)CCC(=O)Nc1ccccn1)NCCc1ccccc1 ?
CYP2C9 act: inactive; CYP2C19 act: inactive; CYP2C19 inhib: 69; Measles CPE: inactive; CYP2C9 inhib: 58

What do the screens show for `CCOC(=O)c1ccc(NC(=O)CCc2ccc(CC)o2)cc1`?
CYP2C9 act: inactive; CYP2C19 act: inactive; CYP2C19 inhib: inactive; Measles CPE: inactive; CYP2C9 inhib: 60

Results for COc1ccc(C(=O)CC(c2ccccc2)C2C(=O)CCCC2=O)cc1 (configuration not stated) ?
CYP2C9 act: inactive; CYP2C19 act: inactive; CYP2C19 inhib: 68.7; Measles CPE: inactive; CYP2C9 inhib: 93.1

How did CCCC(=O)NC(=S)Nc1cccc(Cl)c1N1CCCCC1 do in these assays?
CYP2C9 act: inactive; CYP2C19 act: inactive; CYP2C19 inhib: 69; Measles CPE: inactive; CYP2C9 inhib: 93

How did COc1ccc(N=CC2=C(O)CC(c3ccccc3)CC2=O)c(OC)c1 (configuration not stated) do in these assays?
Measles CPE: inactive

What do the screens show for `CCOC(=O)N1CCN(CC(O)COCC2=CCC3CC2C3(C)C)CC1` (configuration not stated)?
CYP2C9 act: inactive; CYP2C19 act: inactive; CYP2C19 inhib: inactive; Measles CPE: inactive; CYP2C9 inhib: inactive

How did O=C1c2ccccc2OC2(C=Cc3ccccc3O2)N1Cc1ccccc1 (configuration not stated) do in these assays?
CYP2C9 act: inactive; CYP2C19 act: inactive; CYP2C19 inhib: 97; Measles CPE: inactive; CYP2C9 inhib: 94

How did O=C(NCc1ccc(Cl)cc1)c1ccc(Br)o1 do in these assays?
CYP2C9 act: inactive; CYP2C19 act: inactive; CYP2C19 inhib: 95; Measles CPE: inactive; CYP2C9 inhib: 59

What do the screens show for `O=C(c1ccco1)N1CCN(C(c2ccccc2Cl)c2nnnn2Cc2ccco2)CC1` (configuration not stated)?
CYP2C9 act: inactive; CYP2C19 act: inactive; CYP2C19 inhib: inactive; Measles CPE: inactive; CYP2C9 inhib: inactive

Results for COc1ccc(-n2nc(C(=O)Nc3ccc(OC)c(OC)c3)c3c4ccccc4n(C)c3c2=O)cc1 ?
CYP2C9 act: inactive; CYP2C19 act: inactive; CYP2C19 inhib: inactive; Measles CPE: inactive; CYP2C9 inhib: inactive

How did CCOc1nc(NCc2ccco2)nc(Nc2ccccc2F)n1 do in these assays?
Measles CPE: inactive

Results for Cc1noc(C)c1S(=O)(=O)N1CCCC(C(=O)Nc2cccnc2)C1 (configuration not stated) ?
CYP2C9 act: inactive; CYP2C19 act: inactive; CYP2C19 inhib: inactive; Measles CPE: inactive; CYP2C9 inhib: inactive

How did CCOC(=O)N1CCN(C(=O)C(NS(=O)(=O)c2cccc3nsnc23)c2ccccc2)CC1 (configuration not stated) do in these assays?
CYP2C9 act: inactive; CYP2C19 act: inactive; CYP2C19 inhib: inactive; Measles CPE: inactive; CYP2C9 inhib: 72.7

What do the screens show for `COc1ccc(CCC(=O)Nc2cc(Cl)ccc2OC)cc1`?
CYP2C9 act: inactive; CYP2C19 act: inactive; CYP2C19 inhib: 100; Measles CPE: inactive; CYP2C9 inhib: inactive

How did CCCc1cc(C(=O)NCc2ccccc2)no1 do in these assays?
CYP2C9 act: inactive; CYP2C19 act: inactive; CYP2C19 inhib: 58.3; Measles CPE: inactive; CYP2C9 inhib: inactive

Results for Nc1nc(SCC(=O)Nc2ccc([N+](=O)[O-])cc2Br)n[nH]1 ?
Measles CPE: inactive

How did CCn1c(CNC(=O)Cc2ccc(OC)cc2)nnc1SCC(=O)NC1CCCCC1 do in these assays?
CYP2C9 act: inactive; CYP2C19 act: inactive; CYP2C19 inhib: inactive; Measles CPE: inactive; CYP2C9 inhib: inactive

Results for COCCOC(=O)c1c(C)oc2ccc(NS(=O)(=O)c3ccccc3)cc12 ?
CYP2C9 act: inactive; CYP2C19 act: inactive; CYP2C19 inhib: 63; Measles CPE: inactive; CYP2C9 inhib: 65

What do the screens show for `CCN(CC)S(=O)(=O)c1cccc(-c2nnc(SC(C)C(=O)NCCC3=CCCCC3)o2)c1` (configuration not stated)?
Measles CPE: inactive

What do the screens show for `CCc1nc(NCCc2ccccn2)c2nnn(Cc3ccccc3F)c2n1`?
CYP2C9 act: inactive; CYP2C19 act: inactive; CYP2C19 inhib: 69; Measles CPE: inactive; CYP2C9 inhib: 67

How did CCOC(=O)CSC1=C(C#N)C(c2sccc2C)C(C(C)=O)=C(C)N1 (configuration not stated) do in these assays?
CYP2C9 act: inactive; CYP2C19 act: inactive; CYP2C19 inhib: 65; Measles CPE: inactive; CYP2C9 inhib: 73

How did Clc1ccc(-c2nnc(CSc3nnc(-c4cccs4)o3)o2)cc1 do in these assays?
CYP2C9 act: inactive; CYP2C19 act: inactive; CYP2C19 inhib: inactive; Measles CPE: inactive; CYP2C9 inhib: inactive

How did Cn1nc(C(F)(F)F)c(/C=N/OC(=O)c2ccccc2Cl)c1SCc1ccccc1Cl do in these assays?
CYP2C9 act: inactive; CYP2C19 act: inactive; CYP2C19 inhib: 68.4; Measles CPE: inactive; CYP2C9 inhib: 93.3

What do the screens show for `O=C(COC(=O)c1cc(S(=O)(=O)N2CCOCC2)ccc1F)c1ccc[nH]1`?
Measles CPE: inactive

Results for CCOC(=O)c1c(N)sc2c1CCC(CC)C2 (configuration not stated) ?
CYP2C9 act: inactive; CYP2C19 act: inactive; CYP2C19 inhib: inactive; Measles CPE: inactive; CYP2C9 inhib: inactive
